# Potency and affinity values are given separately. Unmarked numbers belong to inactive results.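 Rule for the calls: active = a dose-response curve fit returns a half-maximal inhibitory concentration, extrapolated values included; inactive = the fit returns no such concentration.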
# Target: HMG-CoA reductase [Enterococcus faecalis] (UniProt Q9FD70)
# Assay: class II HMG-CoA reductase inhibition potency – biochemical, Enterococcus faecalis, confirmation (AID 1233);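 note: 0% = full reaction carrier wells and 100% = background wells lacking mevalonate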
# Conditions: purified E. faecalis HMGR, NADPH absorbance 340 nm kinetics; series mostly up to 100 µM; inhibition: at the top concentration
row,Compound,inhibition
1,Cc1c(NC(=O)CN2C(=O)c3ccccc3S2(=O)=O)c(=O)n(-c2ccccc2)n1C,1.92%
2,O=C1CC(=O)N(Cc2ccco2)C(=S)N1,-2.11%
3,O=C(O)CCCCCCC1C(=O)NC(=O)N1CCC(O)C1CCCCC1 (stereo not drawn),-3.19%
4,N#CCCCn1c(=O)oc2ccccc21,-2.84%
5,c1ccc(-c2ccnc3nc(N4CCN(c5ccccc5)CC4)nn23)cc1,0.5%
6,COc1ccc(Nc2nc3c(C)cccn3c(=O)c2C=NCc2ccccc2)cc1,-3.33%
7,COc1ccc(/C=N/Nc2nccnc2Cl)c(OC)c1,-15.9%
8,COc1ccc(C(=O)NCCc2nnc(SCC(=O)Nc3ccccc3F)n2C)cc1,-1.8%
9,Cc1[nH][nH]c(=O)c1C(c1c(C)[nH][nH]c1=O)c1cn(Cc2ccc(F)cc2)c2ccccc12,8.42%
10,CCCCC(=O)Nc1cc(OCC)c(NC(=S)NC)cc1OCC,-3.85%
11,O=C(O)C1CCCNC1 (stereo not drawn),-0.21%
12,Cc1ccc(Cl)cc1NC(=O)COC(=O)C12CC3CC(CC(C3)C1)C2,-5.2%
13,CCN(CC)c1ccc(-c2n[nH]c(=S)n2-c2ccccc2C)cc1,-8.49%
14,CCOC(=O)C1(O)CC(C)=NN1C(=O)c1cccc(Br)c1 (stereo not drawn),-8.26%
15,N#CC(=C1CCCC1)c1nc(-c2ccc(Cl)cc2)cs1,9.54%
16,CC(C(=O)NC1CCCc2ccccc21)N1CCN(c2ccc(F)cc2)CC1 (stereo not drawn),-4.6%
17,O=C(C1c2ccccc2C(=O)N2CCc3ccccc3C12)N1CCN(Cc2ccccc2)CC1 (stereo not drawn),-3.35%
18,O=C(CNC(=O)c1ccccc1)N/N=C/c1cccs1,0.73%
19,COc1cc(C2CC(=O)N(CC(=O)NCC3CCCO3)c3ccccc3S2)cc(OC)c1OC (stereo not drawn),-0.73%

row,Compound,inhibition
1,CN(c1ccc(C(=O)N2CCCCC2)cc1)S(=O)(=O)c1ccccc1,-3.77%
2,CC(C)CNC(=O)CSc1ccc(Cl)cc1,-5.13%
3,Cn1c(CN2CCCC2)c(C#N)c2ccccc21,-8.53%
4,Cc1cc(/C=C(\C#N)C(=O)NCc2cccs2)c(C)[nH]1,-9.51%
5,Cc1ccc(NS(=O)(=O)c2ccc(NC(=O)[C@@H]3CCCC[C@@H]3C(=O)O)cc2)c(C)c1,-4.04%
6,NNC(=O)C1CC1c1ccc(Cl)cc1 (stereo not drawn),-8.07%
7,Fc1ccccc1CSc1nncn1NC/C=C/c1ccccc1,-5.49%
8,Cc1cc(C)nc(N/N=C2/CCCC/C2=C\c2ccccc2)n1,-4.31%
9,COC(=O)C1=C(CSc2nc3c(cc2C#N)CN(C)CC3)OC(N)=C(C#N)C1c1ccc(F)cc1 (stereo not drawn),-8.53%
10,O=C(CCc1nc2ccccc2c(=O)[nH]1)N1CCN(C/C=C/c2ccccc2)CC1,-4.71%
11,OCCC1CN(Cc2cccs2)CCN1Cc1ccccc1 (stereo not drawn),-9.42%
12,O=C(N/N=C/c1ccc(OC(F)F)cc1OC(F)F)c1cccc(S(=O)(=O)N2CCOCC2)c1,-0.17%
13,COc1ccc2c(C)cc(=S)[nH]c2c1,-1.14%
14,COc1cccc(C(=O)CN2C3=NCCCN3c3ccccc32)c1,-4.22%
15,COc1ccccc1N1CCN(CC(=O)c2c(N)n(C)c(=O)n(C)c2=O)CC1,-3.15%
16,CC(C)OCCCNC(=O)Nc1cccc2ccccc12,-0.1%
17,COc1ccc2c(c1)c(=O)c(C(=O)c1ccccc1)cn2Cc1ccc(C)cc1,-0.52%
18,COc1ccc(NC(=O)N(Cc2cc3ccc(OC)cc3[nH]c2=O)CC2CCCO2)cc1 (stereo not drawn),-3.89%
19,COc1ccc(CCNc2ccncn2)cc1,-1.43%

# Reference: PubChem BioAssay AID1233 (SRMLSC, 2008)
